# Assay results reported in PubChem BioAssay (NCI).
# This is part of a sample that, as a whole, favours compounds with a hit. Of some 79,000 tested, about 15% had one in any assay. A number with no mark means an inactive call. The source made the active and inactive calls. No stated cut-off is given here; in the data, active means growth inhibition above about 70%; inactive means the rest.
# Assay: NCI Yeast Anticancer Drug Screen. Data for the rad52 strain (AID 147);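 further: 0% = growth of vehicle-treated control cultures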
# Settings: S. cerevisiae rad52 mutant growth inhibition, active compounds read high
# Experimental: Growth inhibition of yeast strains with defined genetic alterations is measured as a screen for potential anti-cancer activity. Selected strains with alterations in DNA damage repair or cell cycle control were exposed to compounds and growth inhibition was measured relative to vehicle treated controls. The strain used in this assay is rad52
SMILES,growth inhibition (at 1.2 µM) [%],growth inhibition (at 3.7 µM),growth inhibition (at 11.0 µM),growth inhibition (at 33.0 µM),growth inhibition (at 100.0 µM)
O=C(CNS(=O)(=O)Cc1ccccc1)NNc1ccccc1,-1,2%,12%,35%,44%
CCN(CC)CC(O)c1cc(-c2ccc(Cl)cc2)nc2c(-c3ccccc3)cccc12 (stereo not given),-1,-1%,98% (active),98% (active),93% (active)
O=C1C=CC(=O)N1c1ccc2c(c1)OCO2,11,94% (active),100% (active),100% (active),100% (active)
NNC(=S)Nc1cccc2ccccc12,-10,-35%,-29%,8%,20%
O=Nn1c2ccccc2c2cc([N+](=O)[O-])ccc21,-6,11%,51%,88% (active),95% (active)
O=S1(=O)c2ccccc2N=C(c2ccccc2Cl)CC1c1ccc(F)cc1 (stereo not given),21,24%,28%,35%,34%
O=[N+]([O-])c1cccc2nc3ccccc3c(NCCc3cccc[n+]3[O-])c12,15,47%,81% (active),92% (active),97% (active)
O=C(/C=C/c1cccc(Br)c1)c1ccc(Cl)cc1,-26,-14%,-6%,28%,76% (active)
